# In all, about 33,000 sequences were measured (“E-score (-0.5 to 0.5)”: median about -0.04, highest 2% from about 0.36 on). Only a selection was taken, and the highest values are over-represented in it overall.
# Molecular target: T1, Hmlalpha2 (UniProt P0CY09)
# T1 sequence: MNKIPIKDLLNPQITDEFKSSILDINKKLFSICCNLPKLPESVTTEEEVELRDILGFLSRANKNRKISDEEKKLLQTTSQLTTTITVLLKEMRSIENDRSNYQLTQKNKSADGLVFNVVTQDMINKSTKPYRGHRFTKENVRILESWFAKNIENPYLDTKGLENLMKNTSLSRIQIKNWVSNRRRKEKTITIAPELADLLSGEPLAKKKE
# Experiment: PBM E-score (8-mer binding enrichment) (E-score (-0.5 to 0.5)); higher = stronger / more preferred TF binding
# Details: protein concentration: 200 nM; construct: GST-full length
# Procedure, shortened: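 Full-length yeast transcription factors or their DNA-binding domains, GST-tagged and expressed with PURExpress, were applied at about 100-200 nM to universal all-10-mer Agilent arrays. These arrays had been made double-stranded by primer extension on fresh or once-stripped slides. Detection used fluorescent anti-GST, normalisation used masliner, and E-scores for ungapped eight-base words pooled with reverse complements came from the Universal PBM Analysis Suite.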
row,Sequence,PBM E-score
1,CATGTAAG,0.47
2,CGTGCAAA,0.172
3,ACTGTGTG,0.128
4,CATACATG,0.382
5,AAAATACA,0.334
6,GTCATCGA,-0.0402
7,CATGTGAA,0.318
8,TCGACAGA,-0.0778
9,ACTAAACA,0.196
10,ATTACGTG,0.452
11,CCGCGTAG,0.294
12,CGAAACTC,-0.242
13,GTTACAGA,0.0217
14,GGCGGTCA,-0.283
15,GAAATAGC,-0.0263
16,AGAACCAT,0.116
17,AGACTCGA,-0.211
18,GGCAACAA,0.0607
19,AGCGGTTC,-0.0786
20,AACATGTG,0.395
21,AAACGGTG,0.0442
22,CCTTTACA,0.448

row,Sequence,PBM E-score
1,GCAGTTTA,0.00455
2,GCATTACC,8e-05
3,GTACAACA,0.395
4,TACATATA,0.374
5,AGTGTAAG,0.116
6,AAGGGTGC,-0.233
7,ACATGCAA,0.398
8,ACACCTAG,-0.163
9,TAACGGCA,-0.0141
10,AACTGCAC,0.0702
11,GATACATC,0.169
12,GAGGCAGA,-0.265
13,CAATGTAC,0.217
14,CCGGTGCC,-0.378
15,ATAACATA,0.437
16,CATAACAG,0.174
17,ATCACGAT,-0.0443
18,GGTATGGA,-0.18
19,ATTATGTG,0.17
20,ATAGAACA,0.164
21,AAAACACT,0.148
22,ACATGGGA,0.33

row,Sequence,PBM E-score
1,CATACCCG,-0.117
2,CCTCTCCG,-0.305
3,AGTGTTCG,0.089
4,GGTGTACA,0.211
5,CCGTGTAC,0.422
6,CGACAATC,-0.19
7,GTCACACA,0.15
8,AATTAACA,0.425
9,AATACGTC,0.226
10,AACACGCG,0.406
11,AACACGTG,0.348
12,AGATGGTG,-0.0243
13,CACATACA,0.33
14,CTTACAAG,0.312
15,GTTGTTAA,0.359
16,AGACATGC,0.171
17,ACCATCGT,-0.151
18,ACGATGTC,0.0103
19,ATCAAGTA,0.217
20,ATGAGGTA,0.136
21,CTGTCAAC,0.198
22,AACATCTG,0.128

row,Sequence,PBM E-score
1,AACATGGC,0.406
2,AGATGTAC,0.121
3,ATTTTTAA,0.237
4,ATCGTGTC,0.358
5,GACCTCCA,-0.0969
6,CCACGATC,0.172
7,CTCTGTTA,0.23
8,GAAAAACC,-0.0498
9,AACACTAT,0.231
10,AACACATC,0.291
11,GGGGAGTA,-0.225
12,GGCGGGAC,-0.194
13,TACATAGA,0.427
14,AGAACGAC,-0.0288
15,AGTATGTC,0.201
16,ACTGCTTG,-0.00682
17,GGGTAACA,0.17
18,TAACACGA,0.469
19,CTCTTCGC,-0.205
20,CAAAACAG,0.124

# — the supplement of paper PMC3334620
